Screens from PubChem.
The list is not random: actives were taken first. Their share in the collection is about 14%.
CHX counter = counter-screen hit for Shiga toxin inhibitors, cycloheximide; hit rate 12% among 300,000; AID 2314; max response, %; cell reporter, cycloheximide protein synthesis inhibition counterscreen; in the data active means max response mostly above about 13%, no sharp cut-off; inactive means mostly below about 14%; further: read at 38.3 µM for the half of the compounds with a filed dose; 0% is about no effect
NS1 inh = inhibitors of influenza NS1 protein function; Potency, µM (highest dose often 46.1 µM), without a hit: at the highest dose activity, positive = more growth; hit rate 0.4% among 270,000; AID 2326; calls by dose curve; further: potency means the concentration at half of the fitted maximal effect; actives are rising curves; nearly all actives have a fitted effect of over 50% in size
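Recovery from NS1-induced slow growth read by OD600 in budding yeast switched to galactose assay medium (pH 6.0, -URA) at 1:100 dilution. Compound 23 nl per well; the matching strain lacking NS1 serves as control.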
Shiga inhibitor = Shiga toxin inhibition; AID 2315; hit rate 9.2% among 290,000; Vero cells, Shiga toxin protein synthesis inhibition reporter; inhibition, % at 38.7 µM; in the data active means inhibition mostly above about 28%, no sharp cut-off; inactive means mostly below about 43%; further: 0% is about no effect
Giardia FBPA inh = inhibitors of Giardia lamblia fructose-1,6-bisphosphate aldolase. A8B2U2. Potency, µM (top dose mostly 59.6 µM), for the others: at the highest dose activity, negative = inhibition, hits mostly inhibitors. AID 2451. purified Giardia FBPA. hit rate 0.71% among 290,000; further: potency means the concentration at half of the fitted maximal effect; on the % scale 0 is the no-effect control and ±100 the full control effect; nearly all actives have a fitted effect of over 55% in size
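Giardia FBPA (40 nM reagent) was preincubated 10 min at RT with compound (up to 57.5 uM final), then substrate plus GAPDH/TPI/NAD/arsenate coupling system with diaphorase/resazurin was added; resorufin fluorescence (525/598 nm) was read after 20 min.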
LmPK inh = LmPK (Leishmania mexicana) enzyme inhibition | Q27686 | AID 1721 | hit rate 0.37% among 290,000 | Potency, µM (highest dose often 57.5 µM), for inactives: top-dose activity change, negative = inhibition, usual class: inhibitors | purified LmPK, Kinase-Glo ATP luminescence, 1 h; further: potency means the concentration at half of the fitted maximal effect; on the % scale 0 is the no-effect control and ±100 the full control effect
Target sequence (Q27686 whole entry, looked up): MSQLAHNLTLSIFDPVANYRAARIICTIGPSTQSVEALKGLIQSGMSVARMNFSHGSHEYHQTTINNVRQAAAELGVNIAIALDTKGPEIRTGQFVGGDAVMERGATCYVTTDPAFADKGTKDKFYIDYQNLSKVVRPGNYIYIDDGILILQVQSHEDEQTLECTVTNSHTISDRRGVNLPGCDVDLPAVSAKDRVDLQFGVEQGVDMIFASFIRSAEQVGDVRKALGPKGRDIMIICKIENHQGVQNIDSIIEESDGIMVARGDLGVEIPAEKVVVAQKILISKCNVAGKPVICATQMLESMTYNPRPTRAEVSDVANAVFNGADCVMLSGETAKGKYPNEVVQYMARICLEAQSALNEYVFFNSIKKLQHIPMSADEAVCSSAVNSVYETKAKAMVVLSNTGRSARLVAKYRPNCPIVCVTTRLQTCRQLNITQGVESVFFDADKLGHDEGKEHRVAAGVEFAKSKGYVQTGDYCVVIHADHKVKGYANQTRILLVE
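qHTS format; LmPK 0.1 nM; substrates PEP 0.5 mM and ADP 0.1 mM. One-hour room-temperature incubation, then coupled luciferase luminescence; 0.5 nM enzyme wells mark activation.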
* marks the source's active call; other numbers are inactive results; ? = inconclusive; / = no result given; + = active, no number. Unless noted, the call rests on the fitted dose curve; in most records, active means well fitted curve in the direction sought with a large enough effect; inconclusive means small, poorly fitted or top-dose-only effect, or another doubt; inactive means no such curve, though single readings can be large; an effect the other way counts as inactive or inconclusive.

SMILES | CHX counter | NS1 inh | Shiga inhibitor | Giardia FBPA inh | LmPK inh
CCOC(=O)c1ccc(NC(=O)NCc2ccccc2)cc1 | 12 | -3% | 2 | 1% | -2%
O=C(O)c1cccc(Nc2nc(-c3cc4ccccc4oc3=O)cs2)c1 | 41* | 20% | 74* | -3% | 0%
Cc1ccc(NC(=O)c2ccc(NCCN)c([N+](=O)[O-])c2)cc1Cl | 4 | 18% | 22 | 8% | 3%
CCOC(=O)c1ccc(NC(=O)c2ccccc2[N+](=O)[O-])cc1 | 42* | -6% | 58* | -1% | 0%
CCC[C@H](NC(=O)[C@H](Cc1ccc(O[S+](=O)([O-])O)cc1)NC(=O)OC(C)(C)C)C(=O)NCC(=O)N[C@@H](Cc1c[nH]c2ccccc12)C(=O)N[C@@H](CCC)C(=O)N[C@@H](CC(=O)OCCc1ccccc1)C(=O)O | -7 | / | -10 | 11% | /
COCCNC(=O)C12CC3CC(CC(Cl)(C3)C1)C2 | 3 | 1% | 11 | 3% | 1%
COCCCNC(=S)NC(=O)c1ccc(C)cc1 | 78* | 12% | 123* | 3% | -1%
COc1ccc(C(=O)Nc2ccccc2C(=O)NCCN2CCOCC2)cc1 | 13 | -1% | 36 | -10% | 1%
CCCCOc1ccc(CSCCN)cc1Cl | 23* | -5% | 73* | -5% | -3%
CNC(=S)N(CCCO)Cc1cc2cc3c(cc2[nH]c1=O)OCO3 | -8 | 2% | 1 | -8% | -1%
Cc1cccc(C(=O)Nc2ccc3ccccc3c2)c1 | 52* | -30% | 92* | 6% | -3%
COc1ccc(NC(=O)NNC(=O)COc2ccc3cc(Br)ccc3c2)cc1 | 13 | 8% | 42 | 20% | 4%
Cc1nn(-c2ccccc2)c(C)c1C(=O)OCc1ccc(C#N)cc1 | 36* | -10% | 25 | 8% | 0%
CC(C)(C)c1ccc(C(=O)/C=C2\NC(=O)CS2)cc1 | 26* | -92% | 49 | -4% | 0%
CC(=O)N[C@@H](CCCNC(=N)N)C(=O)N[C@H](CC1CCCCC1)C(=O)N[C@@H]1CCC2SC[C@@H](C(=O)N[C@H](CCCNC(=N)N)C(=O)N[C@H](Cc3ccc(Cl)cc3)C(N)=O)N2C1=O (stereo partly specified) | -5 | / | -5 | -1% | /
CC(C)(C)CC(=O)Nc1cc2c3c(c1)CCC(=O)N3CCC2 | -3 | -1% | -5 | 5% | -7%
CCOC(=O)c1ccc(NC(=O)N2CCCCCC2)cc1 | 76* | -13% | 123* | 7% | 4%
COc1cc(NC(=S)NC(C)=O)ccc1NC(=O)C(C)C | 25* | -46% | 61* | -1% | 4%
O=C(CCCOc1ccccc1)N1CCN(C(=O)c2ccco2)CC1 | 21* | -4% | 88* | 7% | 5%
Cc1onc(-c2ccccc2)c1C(=O)Nc1nc2c(s1)CCCC2 | 32* | -14% | 50 | -12% | -3%
Nc1nc(COc2ccccc2)cs1 | 14 | -10% | 34 | 1% | -5%
COc1ccc2c(COC(=O)CC3Sc4ccccc4NC3=O)cc(=O)oc2c1 (stereo unspecified) | 20* | 21% | 56 | -1% | 1%
COc1ccccc1-n1c(-c2ccccc2)c[nH]c1=S | -9 | / | 12 | ? | 11µM*
O=C(c1ccc(S(=O)(=O)c2cccc(Cl)c2)c([N+](=O)[O-])c1)N1CCN(c2ccccn2)CC1 | 22* | / | -12 | -7% | -7%
O=C(O)c1cccc(CSc2nnc(Cc3ccccc3)o2)c1 | 15 | -19% | 44* | 13% | 0%
SMILES | CHX counter | NS1 inh | Shiga inhibitor | Giardia FBPA inh | LmPK inh
COC(=O)c1ccc(C(NC(=O)OCc2ccccc2)/C(C)=C/[C@@H](C)C(=O)NC2CCCCC2)cc1 (stereo partly specified) | / | / | / | -6% | /
O=P(c1ccccc1)(c1ccccc1)C(O)c1ccc(Br)cc1 (stereo unspecified) | 5 | 3% | / | 8% | 0%
C=C1CCC(OC(C)=O)/C(C)=C/CC2[C@H]1CC2(C)C (stereo partly specified) | / | / | / | -2% | /
CCOC(=O)CN1C(=O)S/C(=C/c2ccco2)C1=O | 15* | -24% | 20 | 3% | 5%
COc1ccc(OC)c(NS(=O)(=O)c2ccc3c(c2)C(C)(C)C(=O)N3C)c1 | 3 | 17% | -11 | -12% | 2%
FC(c1nc2ccccc2[nH]1)C(F)(F)F (stereo unspecified) | 7 | -1% | 15 | -1% | 7%
CCCC(=O)Nc1cccc(-c2nc3cc(C)c(C)cc3o2)c1 | 39* | -9% | 84* | 6% | -16%
COc1ccc(CC(=O)Nc2ccc(C(=O)NC(C)(C)C)cc2)cc1OC | -3 | 4% | 2 | 5% | 1%
CCCc1c(C)c2ccc(OCC(C)=O)cc2oc1=O | 49* | -102% | 94* | 0% | 5%
CCOc1ccc(NC2c3ccccc3C(=O)N2c2ccc(Cl)cn2)cc1 (stereo unspecified) | 11* | -39% | 68* | -8% | 1%
CS(=O)(=O)NCCCNc1ccc(C(F)(F)F)cc1[N+](=O)[O-] | 15 | 3% | 19 | 0% | 0%
Cc1cc(C(=O)N/N=C/c2cn(C)nc2C)c2ccccc2n1 | -4 | -3% | -3 | / | 4%
O=C(N/N=C/c1cc(Br)cs1)c1ccc2c(c1)OCCO2 | 37* | -3% | 68* | -22% | -5%
COc1ccc(/C(C)=N/NC(=O)c2ccncc2)cc1 | -3 | -6% | -5 | -1% | 0%
O=C(CSc1nccc(=O)[nH]1)NCc1ccc(Cl)cc1 | -2 | / | -8 | 13% | 9%
Cc1cc(C)cc(OCCNC(=O)C2CCN(S(=O)(=O)c3ccccc3)CC2)c1 | 10 | 6% | 1 | 5% | 9%
CN(C)N1C(N)=C(C#N)C(c2ccc(Br)cc2)C2=C1CC(C)(C)CC2=O (stereo unspecified) | -1 | -1% | -3 | -26% | 3%
CCC(NC(=O)c1ccccc1NC(=O)C(C)(C)C)C(=O)N1CCCC1 (stereo unspecified) | -7 | -12% | -13 | 3% | -1%
O=C(Nc1ccc2nc(-c3ccccc3)[nH]c2c1)c1ccco1 | 36* | -11% | 47* | -5% | -6%
CNC(=O)c1ccc(-c2sc3nc(N4CCOCC4)c4c(c3c2N)CC(C)(C)OC4)o1 | -4 | 21% | 12 | / | -4%
Cc1nc(C(=O)N2CCc3c([nH]c4ccccc34)C2c2cc(F)ccc2F)cs1 (stereo unspecified) | 24* | -9% | 40* | -11% | 3%
Cc1cc(C)nc(NC(=O)c2ccc(Br)cc2)n1 | 1 | -1% | -3 | 0% | -2%
COc1c(Cl)ccc(Cl)c1C(=O)O | / | / | / | -7% | /
CC(=C/C(=O)O)/C(=C\c1ccc(Br)o1)C(=O)O | -1 | 0% | 7 | 12% | -3%
Cc1ccc(NC(=O)COc2ccccc2[N+](=O)[O-])nc1 | 14 | / | 56* | 2% | -5%
SMILES | CHX counter | NS1 inh | Shiga inhibitor | Giardia FBPA inh | LmPK inh
COC(=O)c1ccc(NC(=O)c2cccc(C)c2[N+](=O)[O-])cc1 | 22* | -4% | 49 | -6% | 2%
COc1ccc2c(=O)cc(-c3ccc(O)cc3)oc2c1 | / | / | / | 3% | /
CCS(=O)(=O)N1N=C(c2ccc(NS(C)(=O)=O)cc2)CC1c1ccccc1 (stereo unspecified) | 2 | -14% | -1 | 4% | 1%
Cc1ccc(/C=N/NC(=O)CSc2nc3ccccc3n2C)s1 | 13 | -29% | 23 | 4µM* | -4%
CCN(CC)c1ccc(/C=N/NC(=O)c2cc3ccccc3[nH]2)cc1 | 20* | -18% | 28 | 2% | 2%
Fc1ccc(Nc2ccnc(Nc3ccc(F)cc3)n2)cc1 | 72* | -50% | + | 8% | 7%
Cc1occc1C(=O)Nc1ccccc1 | 28* | / | 33* | 1% | /
CCOc1cc(/C=N/Nc2cccc(C(=O)O)c2)ccc1OCC(=O)N1CCCCC1 | 70* | -1% | 126* | -4% | -2%
Cc1ccc(/C=N/NC(=O)c2ccncc2)s1 | 15 | -1% | 20 | -5% | -7%
